Consider five compounds from PubChem BioAssay (NCI).

Several values for one entry are separate records, joined by “and”; a condition that tells them apart may be missing. Equal values may be shown once. Compounds without any hit were thinned out: in the full panel of roughly 83,000, 20% have a hit.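 Each cell line was grown in a 96-well plate and treated with one concentration of compound for 48 hours. Values below 10 were considered active.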 Activity calls are given as the source filed them.

What all share (assay): NCI-60 one-dose screen, 48 h (100 = growth as untreated, 0 = no growth, -100 = all killed)
Common to all, as to conditions: 10 µM unless noted

The test system of test [1] is NCI-H23 lung.
For test [2], the system named is NCI-H226 lung.
Test [3] has as its system NCI-H322M lung.
In test [4] the test system is HOP-62 NSCLC.
Test [5] concerns NCI-H460 lung.
For test [6], the system named is HOP-92 NSCLC.
Test [7] concerns NCI-H522 lung.
Test [8] concerns 786-0 renal.
Test [9] relates to COLO 205 colon.
Test [10] has as its system DU-145 prostate.
In test [11] the test system is K-562 leukemia.
Test [12] deals with MALME-3M melanoma.
For test [13], the system named is MDA-MB-231 breast.
For test [14], the system named is RXF 393 renal.
Test [15] has as its system SF-268 CNS.
Test [16] has as its system SF-295 CNS.
Test [17] has as its system SF-539 CNS.
The test system of test [18] is UACC-257 melanoma.
Test [19] relates to M14 melanoma.
In test [20] the test system is A549/ATCC NSCLC.

With `Cc1ccc(NCSc2ccc(Cl)cc2)cc1`, the growth in [1] is 80.7% (inactive) and 93.2% (inactive); in test [2], 63.5% (inactive) and 103% (inactive); in test [3] it was 94.8% (inactive) and 94.6% (inactive); in [4] it was 112% (inactive) and 87.8% (inactive); in [5], 82.7% (inactive) and 93.8% (inactive); in test [6], 63% (inactive). The growth in test [7] is 29% (inactive) and 47.1% (inactive); in [8], 39.1% (inactive) and 53.7% (inactive); in [9] it was 81.6% (inactive) and 93.1% (inactive); in [10] it was 93.2% (inactive) and 95.4% (inactive); in test [11], 74.1% (inactive) and 80.2% (inactive); in test [12], 115% (inactive) and 92.6% (inactive). The growth in test [13] is 58.7% (inactive) and 59.7% (inactive); in [14] it was 100% (inactive) and 111% (inactive); in test [15], 63.9% (inactive) and 57.2% (inactive); in test [16], 85.8% (inactive); in test [17], 65% (inactive) and 69.6% (inactive); in [18] it was 70.7% (inactive) and 86.5% (inactive). For the same compound, the growth in test [19] is 76% (inactive) and 89% (inactive).

On to `COc1cc(C(=O)N/N=C/c2ccc(N(C)C)cc2)cc(OC)c1OC`, for which the growth in [1] was 19.4% (inactive); in test [2], 71.9% (inactive); in [4] it was 49% (inactive); in test [5], 3.54% (active); in test [6], 46.8% (inactive); in test [20], 18.4% (inactive). The growth is 42.2% (inactive) in test [8]; -25.7% (active) in test [9]; 0.807% (active) in [10]; 14% (inactive) in [11]; 30.2% (inactive) in [13]; 26.4% (inactive) in [14]. Also, the growth in test [15] was 57.6% (inactive); in test [16], 19.1% (inactive); in [17] it was 14.1% (inactive); in test [18], 43.2% (inactive); in test [19], 6.72% (active).

As to `Cn1cnc([N+](=O)[O-])c1Sc1ncnc2nc[nH]c12`, the growth in test [2] was 51.2% (inactive) and 72.4% (inactive); in [3] it was 55.1% (inactive) and 47.5% (inactive); in test [4] it was 37.2% (inactive) and 20.8% (inactive); in [5], 70.4% (inactive) and 69% (inactive); in test [6] it was 60.7% (inactive) and 61.4% (inactive); in test [7] it was 65.1% (inactive) and 85.9% (inactive). Besides, the growth in [20] is 82% (inactive) and 107% (inactive); in test [8], 36.2% (inactive); in [9] it was 94.5% (inactive) and 112% (inactive); in [10] it was 44.5% (inactive); in test [11] it was 20.4% (inactive) and 23.6% (inactive); in test [12], 75.5% (inactive) and 93.8% (inactive). The growth in [13] is 31.3% (inactive) and 57.8% (inactive); in test [14] it was 79.5% (inactive) and 94.4% (inactive); in [15], 69.1% (inactive) and 49.2% (inactive); in [16], 33.5% (inactive) and 31.1% (inactive); in test [17] it was 37.8% (inactive) and 33.3% (inactive); in test [18], 73.4% (inactive) and 98.4% (inactive). In addition, in test [19], the growth is 30.3% (inactive) and 21.4% (inactive).

As to `CN(C)c1ccc2nc3ccc(=[N+](C)C)cc-3sc2c1`, the growth in [2] was 52.2% (inactive) and 66.6% (inactive) and 68.8% (inactive); in test [3] it was 24.8% (inactive) and 11.7% (inactive) and 30.7% (inactive); in test [4], 58.7% (inactive) and 24.6% (inactive) and 46.6% (inactive); in [5] it was 17.1% (inactive) and 13.5% (inactive) and 32.9% (inactive); in test [6], 63.3% (inactive) and 43.9% (inactive) and 76.6% (inactive); in test [7], 6.69% (active) and 34.6% (inactive) and 37.6% (inactive). The growth in test [20] is 3.7% (active) and 3.9% (active) and 14.7% (inactive); in test [8], 40.9% (inactive) and 45.6% (inactive) and 54.6% (inactive); in [9], 11.2% (inactive) and -3.25% (active) and -16.6% (active); in test [10], 33.3% (inactive) and 39.8% (inactive) and 87.1% (inactive); in test [11], 27.4% (inactive) and 41.7% (inactive) and 43.5% (inactive); in [12], -30.4% (active) and -12.7% (active) and 48.8% (inactive). Moreover, the growth is 8.14% (active) and 10% (active) and 33.4% (inactive) in test [13]; 79.9% (inactive) and 65.7% (inactive) and 82.6% (inactive) in [14]; 27.7% (inactive) and 22.8% (inactive) and 26.2% (inactive) in test [15]; 17.2% (inactive) and 17.6% (inactive) and 43% (inactive) in test [16]; 28.4% (inactive) and 3.79% (active) and 15.5% (inactive) in [17]; -12.8% (active) and -22.4% (active) and 17.8% (inactive) in test [18]. Moreover, in test [19], the growth was 2.78% (active) and 3.94% (active) and 15.5% (inactive).

Turning to `COc1cc(NS(C)(=O)=O)ccc1Nc1c2ccccc2nc2c(C)cccc12`, the growth in test [1] was -8.23% (active) and 1.07% (active); in [2], -57.6% (active) and -44.9% (active); in [3], 22.8% (inactive) and 28.6% (inactive); in [5], -36.3% (active) and -9.34% (active); in test [6] it was -17.9% (active); in [7] it was -14.2% (active). Also, the growth is -62.9% (active) in test [20]; -41.9% (active) and -40.4% (active) in test [8]; 7.98% (active) and 0.541% (active) in test [9]; -8.9% (active) and 7.58% (active) in test [10]; 8.6% (active) and 7.61% (active) in test [11]; -3.04% (active) and 29.4% (inactive) in test [12]. Moreover, the growth in [13] is 36.7% (inactive); in [14] it was -2.83% (active) and 8.08% (active); in test [15] it was 2.5% (active) and 16.2% (inactive); in test [16], -24.8% (active); in [17], -35.6% (active) and -30.6% (active); in test [18] it was 16.1% (inactive). Further, in test [19], the growth was 19.4% (inactive) and 11.8% (inactive).
